KB-3-1 cytotox – KB-3-1 parental cell cytotoxicity. 400,000 tested, 1.4% active. Potency, µM (titrated, usually from 46.1 µM), most hits filed as cytotoxic. KB-3-1 viability, CellTiter-Glo ATP luminescence, 72 h. AID 1347075; also: % is scaled to controls: 0 for no effect and ±100 for the full control effect; nearly all actives have a fitted effect of over 60% in size
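Cytotoxicity in the drug-sensitive parental line KB-3-1 was scored as loss of CellTiter-Glo luminescence following 72 h incubation with compound. Values come from curve fitting of normalized concentration-response data.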
ATXN2 expr inh – inhibitors of ATXN2 expression; Potency, µM (top dose mostly 57 µM), for inactives: at the highest dose activity change, negative = inhibition, usual class: inhibitors; 360,000 tested, 0.72% active; AID 1745845; HEK-293 ATXN2-luciferase reporter, luminescence, 24 h; also: % is scaled to controls: 0 for no effect and ±100 for the full control effect; nearly all actives have a fitted effect of over 55% in size
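ATXN2-luciferase reporter cells (luciferase flanked by upstream and downstream ATXN2 gene portions) were treated 24 h at 37 °C with compounds at up to 57 uM. SteadyGlo luminescence gave expression; GF-AFC fluorescence gave viability.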
S2 tox – cell viability loss in ATXN counter-screen. S2 cells (HEK-293 line with an ATXN2-luciferase reporter) viability, CellTiter-Fluor protease fluorescence, 24 h. Potency, µM (doses to about 56.7 µM), most hits filed as cytotoxic. 400,000 tested, 0.49% active; also: nearly all actives have a fitted effect of over 40% in size
KB-V1 cytotox – KB-V1 MDR subline cytotoxicity; KB-V1 MDR cells viability, CellTiter-Glo, 72 h; Potency, µM (highest dose often 46.1 µM), actives largely listed as cytotoxic; 400,000 tested, 3.4% active; also: % is scaled to controls: 0 for no effect and ±100 for the full control effect; nearly all actives have a fitted effect of over 60% in size
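Compound-treated KB-V1 multidrug-resistant cells, 72 h, 37 degrees C; viability by CellTiter-Glo. Fitted qHTS curves give the values.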
HepG2 viability – kills HepG2 cells in TGF-b inhibitor counter-screen; AID 588856; Potency, µM (highest dose often 46.1 µM), for inactives: top-dose activity change, negative = cytotoxicity, most hits filed as cytotoxic; 410,000 tested, 0.76% active; HepG2 CAGA-GFP viability, ATP luminescence, 18 h
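HepG2 CAGA-GFP cells (1000/well, DMEM with 1% FBS) received compound, then TGF-beta at 500 pg/mL final, and were incubated 18 hours at 37 degrees C. Viability was read by CellTiter-Glo luminescence. Media-only wells were set as complete cell-killing and DMSO as no toxicity.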
TGFb inhibitor – inhibitors of TGF-b signaling; HepG2 CAGA-GFP TGF-b/SMAD3 reporter, GFP fluorescence, 18 h; TGF-beta stimulated, 500 pg/mL final; Potency, µM (series often up to 46.1 µM), for the others: at the highest dose activity, negative = inhibition, most hits filed as inhibitors; 410,000 tested, 1.2% active; also: % is scaled to controls: 0 for no effect and ±100 for the full control effect; nearly all actives have a fitted effect of over 65% in size
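Inhibition was scored as loss of TGF-beta-induced (500 pg/mL final, 18 hours, 37 degrees C) GFP in HEPG2 cells carrying a CAGA-GFP reporter, in DMEM with 1% FBS. Well GFP was summed per cell; Activity was normalised to unstimulated and stimulated DMSO wells, then concentration-response fitting.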
* marks the source's active call; other numbers are inactive results. Sampled rows, rich in hits. Any-hit rate of the full collection: about 5.9%. Calls follow the shape of the dose curve; as a rule, active = well fitted curve in the direction sought with a large enough effect; inconclusive = small, poorly fitted or top-dose-only effect, or another doubt; inactive = no such curve, though single readings can be large; an effect the other way counts as inactive or inconclusive. Potency is read from the fitted curve at half-maximal effect.

`CC1=Nc2cc(C(=O)NCCc3ccc(Cl)cc3)ccc2Sc2c(C)ccc(C)c21` gave KB-3-1 cytotox 2.6µM*, ATXN2 expr inh 11%, S2 tox inconclusive, KB-V1 cytotox 1.6µM*, HepG2 viability -2% and TGFb inhibitor 7.9µM*.
Screening O=C1CCSc2ccc(S(=O)(=O)Nc3ccc(Cl)c(C(F)(F)F)c3)cc2N1 returned KB-3-1 cytotox inactive, ATXN2 expr inh 2%, S2 tox inactive, KB-V1 cytotox inactive, HepG2 viability -13% and TGFb inhibitor inconclusive.
For CCOCCC(=O)Nc1ccc2c(c1)c(=O)n(C)n2C/C=C/c1ccccc1 the results were KB-3-1 cytotox 6.5µM*, ATXN2 expr inh 0%, S2 tox inconclusive, KB-V1 cytotox inconclusive, HepG2 viability 0% and TGFb inhibitor -13%.
For Cc1cc(Nc2cnc3ccccc3n2)n(-c2ccccc2)n1 the results were KB-3-1 cytotox inactive, ATXN2 expr inh -11%, S2 tox inactive, KB-V1 cytotox inconclusive, HepG2 viability -23% and TGFb inhibitor inconclusive.
Screening Cc1ccc(NC(=O)c2nc(-c3ccncc3)no2)c(Cl)c1 returned KB-3-1 cytotox inactive, KB-V1 cytotox inactive, HepG2 viability -45% and TGFb inhibitor -15%.
CCOc1ccc(NS(=O)(=O)c2ccc3c(c2)oc(=O)n3C)cc1 was read as KB-3-1 cytotox inactive, ATXN2 expr inh 1%, S2 tox inactive, KB-V1 cytotox 15µM*, HepG2 viability -7% and TGFb inhibitor 30%.
`Cc1c(C(=O)NCc2ccc(F)cc2)sc2ncnc(NCC3CCCO3)c12` (stereo not drawn) gave S2 tox inactive.
For Cc1nonc1CN(C)C(=O)C1CC12CCN(C(=O)/C=C/c1cccc(Cl)c1)CC2 (stereo not drawn) the results were S2 tox inactive.
Screening O=S(=O)(Nc1ccc(S(=O)(=O)Nc2ccccc2)cc1)c1ccccc1 returned KB-3-1 cytotox inactive, ATXN2 expr inh -2%, S2 tox inactive, KB-V1 cytotox inactive, HepG2 viability -25% and TGFb inhibitor 1%.
Screening Cc1ccc(NS(=O)(=O)c2ccc3[nH]c4c(c3c2)CCCCCC4)cc1C returned KB-3-1 cytotox inactive, ATXN2 expr inh -33%, S2 tox inconclusive, KB-V1 cytotox inactive, HepG2 viability -116% and TGFb inhibitor inconclusive.
O=C(CSC1=NS(=O)(=O)c2ccccc21)Nc1ccccc1 was read as KB-3-1 cytotox 15µM*, ATXN2 expr inh -1%, S2 tox inactive, KB-V1 cytotox inactive, HepG2 viability -28% and TGFb inhibitor inconclusive.
Screening COc1ccc(NS(=O)(=O)c2ccc(N3CCCCC3)c(N)c2)cc1 returned KB-3-1 cytotox 21µM*, S2 tox inconclusive, KB-V1 cytotox inconclusive, HepG2 viability -31% and TGFb inhibitor inconclusive.
For CCOC(=O)c1c(-c2cccs2)csc1NC(=O)COC(=O)c1c(C)noc1C the results were KB-3-1 cytotox inactive, ATXN2 expr inh 1%, S2 tox inactive, KB-V1 cytotox 21µM*, HepG2 viability -12% and TGFb inhibitor 2%.
COc1ccc(-c2nc3c4ccccc4ccn3c2CN2CCOCC2)cc1OC was read as KB-3-1 cytotox inactive, S2 tox inconclusive, KB-V1 cytotox 16µM*, HepG2 viability -12% and TGFb inhibitor inconclusive.
Screening CN(Cc1ccccc1)CC(O)COc1ccc(CNCc2cccnc2)cc1 (stereo not drawn) returned KB-3-1 cytotox inactive, S2 tox inactive, KB-V1 cytotox inactive, HepG2 viability -9% and TGFb inhibitor 3%.
Screening O=C(NCCCN1CCOCC1)c1ccc(N2CCOCC2)c([N+](=O)[O-])c1 returned ATXN2 expr inh 3%, S2 tox inactive, HepG2 viability -4% and TGFb inhibitor -11%.
For Cn1c(=NC(=O)c2ccc(S(=O)(=O)N3CCCc4ccccc43)cc2)sc2cc(S(C)(=O)=O)ccc21 the results were KB-3-1 cytotox inactive, ATXN2 expr inh -5%, S2 tox inactive, KB-V1 cytotox 3.7µM*, HepG2 viability 3% and TGFb inhibitor -4%.
Screening COc1ccccc1CNc1nc(Nc2ccccc2-n2cccn2)c2sccc2n1 returned KB-3-1 cytotox inactive, ATXN2 expr inh 0%, S2 tox 16µM*, KB-V1 cytotox inconclusive, HepG2 viability -33% and TGFb inhibitor inconclusive.
Screening OCCN(CCO)c1ccc(/C=C/c2ccnc3ccccc23)cc1 returned KB-3-1 cytotox inconclusive, KB-V1 cytotox 13µM*, HepG2 viability -11% and TGFb inhibitor 1%.
CCOC(=O)C1=C(COC(=O)c2sccc2C)NC(=O)NC1C (stereo not drawn) was read as KB-3-1 cytotox inactive, S2 tox inactive, KB-V1 cytotox inactive, HepG2 viability -8% and TGFb inhibitor 3%.
`Cc1ccc(N(C(=O)CCl)C(C(=O)NC2CCCCC2)c2cccnc2)cc1C` (stereo not drawn) gave KB-3-1 cytotox 3.7µM*, ATXN2 expr inh 3.2µM*, S2 tox 2.8µM*, KB-V1 cytotox 3.7µM*, HepG2 viability -26% and TGFb inhibitor inconclusive.
Cc1nc(Sc2nnnn2C)c2c3c(sc2n1)CCC3 was read as KB-3-1 cytotox 3.3µM*, ATXN2 expr inh 20%, S2 tox inactive, KB-V1 cytotox 6.5µM*, HepG2 viability 13% and TGFb inhibitor inconclusive.
`Cc1ccc(NC(=O)CCCCCCCCCCC2COCCO2)c(C)c1` (stereo not drawn) gave KB-3-1 cytotox inactive, ATXN2 expr inh -27%, S2 tox inactive, KB-V1 cytotox 18µM*, HepG2 viability -1% and TGFb inhibitor -7%.
Screening C=CCn1c(-c2ccc(Cl)cc2)c[nH]c1=S returned KB-3-1 cytotox 21µM*, ATXN2 expr inh 5%, S2 tox inactive, KB-V1 cytotox 23µM*, HepG2 viability -6% and TGFb inhibitor -11%.
Screening Cc1nc2c(C(=O)NCc3ccco3)cnn2c(C)c1Cc1ccc(F)cc1Cl returned KB-3-1 cytotox inactive, ATXN2 expr inh -25%, S2 tox inactive, KB-V1 cytotox inactive, HepG2 viability -12% and TGFb inhibitor -5%.
Screening Cc1ccccc1CNC(=O)CCCn1c(=O)c2cccn2c2cccnc21 returned HepG2 viability -7% and TGFb inhibitor 2%.
`O=C(c1[nH]c(C(F)(F)F)nc1-c1ccccc1)N1CCN(c2ncccn2)CC1` gave KB-3-1 cytotox inconclusive, ATXN2 expr inh -13%, S2 tox inactive, KB-V1 cytotox inconclusive, HepG2 viability -44% and TGFb inhibitor -2%.
`CC(C)C1=CC(=Nc2ccc(S(N)(=O)=O)cc2)C=C(C(C)C)C1=O` gave KB-3-1 cytotox inactive, ATXN2 expr inh -17%, S2 tox inactive, KB-V1 cytotox inactive, HepG2 viability 11µM* and TGFb inhibitor inconclusive.

Bioassay records as filed in PubChem.
